Reference: ChEMBL document CHEMBL1961873, “Compounds: GSK PKIS; Assays: Nanosyn kinase panel” (2012)
“And” between values parts separate entries of the source, which are not always exact repeats. Identical values can stand only once.

These compounds were tested against Protein-tyrosine kinase 2-beta (Homo sapiens) (UniProt Q14289). Details: at 0.1 µM.
Chain of Protein-tyrosine kinase 2-beta (Homo sapiens) (Q14289 whole entry, looked up): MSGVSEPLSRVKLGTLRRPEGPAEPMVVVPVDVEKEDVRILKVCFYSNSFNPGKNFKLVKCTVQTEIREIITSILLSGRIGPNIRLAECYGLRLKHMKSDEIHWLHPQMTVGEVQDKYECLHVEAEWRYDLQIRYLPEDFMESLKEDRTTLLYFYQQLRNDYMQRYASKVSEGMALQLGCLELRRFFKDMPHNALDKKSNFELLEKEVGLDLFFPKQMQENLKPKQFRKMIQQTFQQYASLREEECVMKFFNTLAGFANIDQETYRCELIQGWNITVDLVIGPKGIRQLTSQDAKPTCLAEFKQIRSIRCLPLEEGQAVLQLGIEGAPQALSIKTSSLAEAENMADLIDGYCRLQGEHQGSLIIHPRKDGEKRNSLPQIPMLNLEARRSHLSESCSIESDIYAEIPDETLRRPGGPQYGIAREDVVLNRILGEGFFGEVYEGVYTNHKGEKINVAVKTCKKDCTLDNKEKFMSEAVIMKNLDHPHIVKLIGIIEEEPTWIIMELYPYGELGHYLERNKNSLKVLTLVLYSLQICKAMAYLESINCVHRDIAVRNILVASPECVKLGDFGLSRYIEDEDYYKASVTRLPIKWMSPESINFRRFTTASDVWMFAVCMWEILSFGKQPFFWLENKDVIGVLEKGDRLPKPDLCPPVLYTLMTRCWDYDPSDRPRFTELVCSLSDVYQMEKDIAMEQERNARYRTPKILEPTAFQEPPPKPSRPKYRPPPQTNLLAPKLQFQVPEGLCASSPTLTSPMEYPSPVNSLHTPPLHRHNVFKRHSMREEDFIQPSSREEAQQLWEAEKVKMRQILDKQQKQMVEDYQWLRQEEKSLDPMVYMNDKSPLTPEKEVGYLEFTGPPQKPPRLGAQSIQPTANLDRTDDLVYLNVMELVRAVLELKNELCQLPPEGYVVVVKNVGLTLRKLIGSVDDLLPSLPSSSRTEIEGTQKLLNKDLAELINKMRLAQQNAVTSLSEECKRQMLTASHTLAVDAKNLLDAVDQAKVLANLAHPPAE

Row | Compound | inhibition
1 | Cc1nnc(-c2cccc(-c3ccc(C(=O)NCC4CC4)cc3)c2)o1 | 12.3%
2 | N#Cc1ccc2c(-c3ccnc(NC4CC4)n3)c(-c3ccc(F)cc3)nn2c1 | -1.69%
3 | O=C(O[C@H]1CN[C@H](C#Cc2cc3ncnc(Nc4ccc(OCc5cccc(F)c5)c(Cl)c4)c3s2)C1)N1CCOCC1 | 12.3%
4 | COc1c(C(N)=O)cc(-c2ccc(Cl)cc2)cc1-c1ccc(S(N)(=O)=O)cc1 | 5.92%
5 | Cc1ccc(-c2cc3c(NC(=O)C4CC4)ncnc3o2)cc1 | 9.96%
6 | COc1cccc(Nc2nccc(-c3cnn4ncccc34)n2)c1 | 28.5%
7 | NS(=O)(=O)c1cccc(N/C=C2\C(=O)Nc3ccccc32)c1 | 14.1%
8 | c1ccc(-c2n[nH]cc2-c2ccnc(-c3ccc(OCCn4ccnc4)cc3)c2)nc1 | 2.99%
9 | CS(=O)(=O)Nc1ccc(-c2ccc3c(NC(=O)C4CC4)n[nH]c3c2)cc1 | 9.87%
10 | CCOc1ccc2c(-c3ccnc(Nc4cc(OC)cc(C(F)(F)F)c4)n3)cnn2n1 | 4.61%
11 | COC(=O)Nc1nc2cc(Oc3ccc(NC(=O)Nc4ccccc4)cc3)ccc2[nH]1 | -1.17%
12 | CCS(=O)(=O)c1ccc(OC)c(Nc2ncc(-c3cccc(F)c3)o2)c1 | 11%
13 | CC(C)c1ccc(-c2cc(-c3c[nH]nc3-c3ccccn3)ccn2)cc1 | 1.78%
14 | CN1CCN(Cc2ccc(-c3cc4ncnc(Nc5ccc(OCc6cccc(F)c6)c(Cl)c5)c4s3)o2)CC1 | 8.63% and 10.6%
15 | NS(=O)(=O)c1ccc(N/N=C2\C(=O)Nc3cccc(CCc4ccncc4)c32)cc1 | 4.23%
16 | Cc1cc(O)cc(C)c1/C=C/c1cncc(C(N)=O)c1 | 8.94%

Row | Compound | inhibition
17 | O=C1Nc2ccccc2/C1=C1\CCc2cc(O)ccc21 | 18.3%
18 | Nc1nccc(-c2c(-c3ccc(F)cc3)ncn2C2CCNCC2)n1 | -6.28% and 0.77%
19 | COc1cc(N2CCN(C(C)C)CC2)ccc1Nc1nc(Nc2cccc(F)c2C(=O)O)c2cc[nH]c2n1 | 90.6%
20 | CN(c1ccc(NC(=O)NCCN2CCOCC2)cc1)c1ccnc(Nc2ccc(CS(C)(=O)=O)cc2)n1 | 11.2%
21 | N#Cc1cccc(Nc2ncc(-c3ccccc3)o2)c1 | 1.87%
22 | O=C(O[C@H]1CN[C@H](C#Cc2cc3ncnc(Nc4ccc5c(cnn5Cc5ccccc5)c4)c3s2)C1)N1CCOCC1 | 1.18%
23 | CNC(=O)c1sc(-n2cnc3cc(OC)c(OC)cc32)cc1OCc1ccccc1C(F)(F)F | -3.85%
24 | c1cnn2ncc(-c3ccnc(NCCCN4CCOCC4)n3)c2c1 | 9.94%
25 | COc1ccccc1-c1cc(/C=C2\C(=O)Nc3ncc(Br)cc32)cc(Br)c1O | 15.6%
26 | CS(=O)(=O)CCNCc1ccc(-c2ccc3ncnc(Nc4ccc(OCc5ccccc5)cc4)c3c2)o1 | 7.76%
27 | Fc1ccc(Nc2nccc(-c3c(-c4ccc(C(F)(F)F)cc4)nn4ncccc34)n2)cc1F | 4.12%
28 | NC(=O)c1ccc2c(-c3ccnc(NCCCO)n3)c(-c3ccc(F)cc3)nn2c1 | 17.1%
29 | COC(=O)Nc1nc2ccc(Oc3ccc(NC(=O)Nc4cc(C(F)(F)F)ccc4F)cc3)cc2s1 | 1.98%
30 | CS(=O)(=O)CCNCc1ccoc1-c1ccc2ncnc(Nc3ccc(OCc4ccccc4)cc3)c2c1 | 0.12%
31 | COc1cccc(-n2ncc3c(N/N=C/c4ccc(C(=O)NCCN(C)C)cc4)ncnc32)c1 | 5.72%

The compounds below were run against Protein-tyrosine kinase 2-beta (Homo sapiens) (UniProt Q14289). Details: at 1 µM.

Row | Compound | inhibition
32 | Cc1nnc(-c2cccc(-c3ccc(C(=O)NCC4CC4)cc3)c2)o1 | 9.85%
33 | N#Cc1ccc2c(-c3ccnc(NC4CC4)n3)c(-c3ccc(F)cc3)nn2c1 | 0.44%
34 | O=C(O[C@H]1CN[C@H](C#Cc2cc3ncnc(Nc4ccc(OCc5cccc(F)c5)c(Cl)c4)c3s2)C1)N1CCOCC1 | 16.8%
35 | COc1c(C(N)=O)cc(-c2ccc(Cl)cc2)cc1-c1ccc(S(N)(=O)=O)cc1 | 12.1%
36 | Cc1ccc(-c2cc3c(NC(=O)C4CC4)ncnc3o2)cc1 | 10.2%
37 | COc1cccc(Nc2nccc(-c3cnn4ncccc34)n2)c1 | 86.6%
38 | NS(=O)(=O)c1cccc(N/C=C2\C(=O)Nc3ccccc32)c1 | 27.4%
39 | c1ccc(-c2n[nH]cc2-c2ccnc(-c3ccc(OCCn4ccnc4)cc3)c2)nc1 | 3.76%
40 | CS(=O)(=O)Nc1ccc(-c2ccc3c(NC(=O)C4CC4)n[nH]c3c2)cc1 | 8.59%
41 | CCOc1ccc2c(-c3ccnc(Nc4cc(OC)cc(C(F)(F)F)c4)n3)cnn2n1 | 21.2%
42 | COC(=O)Nc1nc2cc(Oc3ccc(NC(=O)Nc4ccccc4)cc3)ccc2[nH]1 | 6.99%
43 | CCS(=O)(=O)c1ccc(OC)c(Nc2ncc(-c3cccc(F)c3)o2)c1 | 22.9%
44 | CC(C)c1ccc(-c2cc(-c3c[nH]nc3-c3ccccn3)ccn2)cc1 | 3.36%
45 | CN1CCN(Cc2ccc(-c3cc4ncnc(Nc5ccc(OCc6cccc(F)c6)c(Cl)c5)c4s3)o2)CC1 | 8.03% and 19.6%
46 | NS(=O)(=O)c1ccc(N/N=C2\C(=O)Nc3cccc(CCc4ccncc4)c32)cc1 | 20.1%
47 | Cc1cc(O)cc(C)c1/C=C/c1cncc(C(N)=O)c1 | 8.75%

Row | Compound | inhibition
48 | O=C1Nc2ccccc2/C1=C1\CCc2cc(O)ccc21 | 44%
49 | Nc1nccc(-c2c(-c3ccc(F)cc3)ncn2C2CCNCC2)n1 | -3.71% and 3.63%
50 | COc1cc(N2CCN(C(C)C)CC2)ccc1Nc1nc(Nc2cccc(F)c2C(=O)O)c2cc[nH]c2n1 | 96.4%
51 | CN(c1ccc(NC(=O)NCCN2CCOCC2)cc1)c1ccnc(Nc2ccc(CS(C)(=O)=O)cc2)n1 | 57.8%
52 | N#Cc1cccc(Nc2ncc(-c3ccccc3)o2)c1 | 7.64%
53 | O=C(O[C@H]1CN[C@H](C#Cc2cc3ncnc(Nc4ccc5c(cnn5Cc5ccccc5)c4)c3s2)C1)N1CCOCC1 | -1.26%
54 | CNC(=O)c1sc(-n2cnc3cc(OC)c(OC)cc32)cc1OCc1ccccc1C(F)(F)F | 0.13%
55 | c1cnn2ncc(-c3ccnc(NCCCN4CCOCC4)n3)c2c1 | 6.44%
56 | COc1ccccc1-c1cc(/C=C2\C(=O)Nc3ncc(Br)cc32)cc(Br)c1O | 39.1%
57 | CS(=O)(=O)CCNCc1ccc(-c2ccc3ncnc(Nc4ccc(OCc5ccccc5)cc4)c3c2)o1 | 6.51%
58 | Fc1ccc(Nc2nccc(-c3c(-c4ccc(C(F)(F)F)cc4)nn4ncccc34)n2)cc1F | 9.36%
59 | NC(=O)c1ccc2c(-c3ccnc(NCCCO)n3)c(-c3ccc(F)cc3)nn2c1 | 12.2%
60 | COC(=O)Nc1nc2ccc(Oc3ccc(NC(=O)Nc4cc(C(F)(F)F)ccc4F)cc3)cc2s1 | 6.74%
61 | CS(=O)(=O)CCNCc1ccoc1-c1ccc2ncnc(Nc3ccc(OCc4ccccc4)cc3)c2c1 | 1.57%
62 | COc1cccc(-n2ncc3c(N/N=C/c4ccc(C(=O)NCCN(C)C)cc4)ncnc32)c1 | 12.1%
